# ALOX15B inhib = inhibitors of human 15-lipoxygenase 2 (ALOX15B) | O15296 | purified 15hLO-2, xylenol orange hydroperoxide absorbance | Potency, µM (titrated, usually from 57.1 µM), without a hit: at the top dose activity change, negative = inhibition, hits mostly inhibitors | 110,000 tested, 0.56% active | AID 881; further: potency means the concentration at half of the fitted maximal effect; nearly all actives have a fitted effect of over 60% in size
#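 Enzyme 50 nM, AA 45 uM, 25 mM Hepes pH 7.5 + 0.01% Triton X-100; cpd preinc 15 min RT, rxn 90 min RT; stop/detect with 200 uM XO + 300 uM Fe(II) in 50 mM H2SO4, 30 min; A573/A405.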
# HPGD block = inhibitors of human 15-hydroxyprostaglandin dehydrogenase (HPGD). P15428. purified HPGD, NADH fluorescence kinetic, PGE2 substrate. Potency, µM, for the others: at the highest dose activity change, negative = inhibition, usual class: inhibitors. 150,000 tested, 4.3% active; active means well fitted inhibition curve with a large enough effect, not every such curve was filed as active; inconclusive means small, poorly fitted or top-dose-only effect, or another doubt; inactive means no such curve, though single readings can be large or run the other way; further: potency means the concentration at half of the fitted maximal effect
# Target sequence (P15428 whole entry, looked up): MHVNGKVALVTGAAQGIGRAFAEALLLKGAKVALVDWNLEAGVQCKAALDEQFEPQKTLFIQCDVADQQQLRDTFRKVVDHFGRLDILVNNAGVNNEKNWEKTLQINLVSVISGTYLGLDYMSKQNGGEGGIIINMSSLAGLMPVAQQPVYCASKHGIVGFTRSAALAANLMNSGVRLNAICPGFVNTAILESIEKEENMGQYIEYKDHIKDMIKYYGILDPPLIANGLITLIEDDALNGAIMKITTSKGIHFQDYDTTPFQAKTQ
#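 NADH formation kinetics: reaction with 30 uM PGE2 and 1 mM NAD+ (final), 20 nM enzyme, Tris-HCl pH 8 with Tween 20, after 15 min compound preincubation at room temperature. Fluorescence change, last versus first of five reads.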
# 12-hLO inh = 12-hLO (ALOX12) enzyme inhibition | purified 12-hLO, xylenol orange hydroperoxide absorbance | Potency, µM (doses to about 57.1 µM), for the others: at the top dose activity change, negative = inhibition, hits mostly inhibitors | 150,000 tested, 0.12% active | AID 1452; further: potency means the concentration at half of the fitted maximal effect; nearly all actives have a fitted effect of over 55% in size
#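 Lipoxygenase turnover measured by absorbance at 573 and 405 nm after Fe-XO development. Human 12hLO 150 nM, arachidonate 40 uM, pH 7.0 Hepes buffer with detergent; 15 min compound preincubation, 30 min reaction.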
# IMPase Li cell = IMPase inhibition in cells with lithium potentiation; CHO-M1 cells, IP1 TR-FRET (IP-One), carbachol + lithium; Potency, µM (doses to about 59.4 µM), without a hit: at the top dose activity, negative = IMPase inhibition, hits mostly inhibitors; 210,000 tested, 0.35% active; AID 1457;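 further: IP1 builds up when IMPase is blocked and the TR-FRET signal falls; potency means the concentration at half of the fitted maximal effect; plate controls were basal vehicle for no effect and high inhibitor control for full effect; nearly all actives have a fitted effect of over 50% in size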
#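 Steps: plate 2000 CHO-M1 cells per well and culture 16–30 h; add compound and lithium; incubate 30 min, 37C; add d2-IP1 tracer and Eu cryptate anti-IP1 antibody in lysis buffer; read after 10 min at room temperature.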
# IMPase inh = cell-permeable inhibitors of inositol monophosphatase (IMPase) | CHO-M1 cells, IP1 accumulation, HTRF TR-FRET ratio | inhibition (IP1 accumulation), % at 46.1 µM | 120,000 tested, under 10 active | AID 901 | P97697; active means well fitted curve in the direction sought with a large enough effect in the signal ratio, not every such curve was filed as active; inconclusive means small, poorly fitted or top-dose-only effect, or a change in a side signal; inactive means no such curve, though single readings can be large or run the other way; the % refers to the signal ratio;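 further: cells stimulated with carbachol in lithium chloride buffer; plate controls were DMSO basal wells for no effect and reference inhibitor wells for full effect; higher means more IMPase inhibition seen as more IP1 and lower FRET ratio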
# Target sequence (P97697 whole entry, looked up): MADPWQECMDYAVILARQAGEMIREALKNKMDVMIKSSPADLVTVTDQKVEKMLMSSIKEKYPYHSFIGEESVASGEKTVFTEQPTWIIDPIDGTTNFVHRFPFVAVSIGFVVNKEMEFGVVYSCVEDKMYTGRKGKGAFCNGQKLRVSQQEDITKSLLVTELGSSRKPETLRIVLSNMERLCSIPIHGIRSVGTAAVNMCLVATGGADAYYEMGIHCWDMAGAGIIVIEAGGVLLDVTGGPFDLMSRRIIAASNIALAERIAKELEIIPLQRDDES
#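 Seeded CHO-M1 cells were dosed with compound at up to 46 uM, stimulated with carbachol for 30 min, then lysed in IP-One detection reagents. Higher IP1 lowers the TR-FRET signal.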
# PNC assembly inh = inhibitors of perinucleolar compartment assembly; PC3M PTB-GFP, PNC prevalence imaging, 16 h; stronger effect = lower value; activity change (PNC), negative = inhibition, % at 10 µM; 140,000 tested, 3.1% active;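 active means readout at or below -70, meaning at least 70% loss of cells showing the perinucleolar compartment, a nuclear body marking cancer cells; inconclusive means readout between -30 and a set limit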;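 further: plate controls were DMSO wells for no effect and camptothecin positive control wells for full effect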
#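 PC3M cells stably expressing PTB-GFP, 750–1000 cells/well, treated 16 h at 37 °C with compound (23 nl of library stock), in duplicate. After paraformaldehyde fixation and Hoechst stain, imaged at 20x; PNC prevalence scored by image analysis.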
# * marks the source's active call; other numbers are inactive results; ? = inconclusive; nt = not tested or not shown; ! = not confirmed by another sample; [ ] = remark or other dose. Most compounds without a hit are left out; they make up all but 5.3% or so of the library. Unless noted, the call rests on the fitted dose curve; in most records, active means well fitted curve in the direction sought with a large enough effect; inconclusive means small, poorly fitted or top-dose-only effect, or another doubt; inactive means no such curve, though single readings can be large; an effect the other way counts as inactive or inconclusive. Unless noted, on the % scale 0 is the no-effect control and ±100 the full control effect.
SMILES,ALOX15B inhib,HPGD block,12-hLO inh,IMPase Li cell,IMPase inh,PNC assembly inh
O=C(NCc1ccco1)C12CN(Cc3ccccc3)CC1C(c1ccc([N+](=O)[O-])cc1)=NO2 (configuration not stated),nt,-13%,-3%,9%[38.3 µM],5,-1
CC(C)CN1CCCC2(CCN(C(=O)c3cccc(F)c3)CC2)C1,-3%,-5%,1%,-1%,nt,nt
O/N=C(\c1ccc(Cl)cc1)c1cc2ccccc2o1,1%,25µM*,-11%,23%[38.3 µM],20,?
Cc1nc2scc(-c3cccs3)c2c(=O)[nH]1,-19%,22µM*,4%,24%[38.3 µM],-3,?
COc1ccc(C(=O)c2sc3nc(-c4ccccc4)ccc3c2N)cc1,nt,-14%,0%,-2%,nt,-14
Cc1ccc(C(=O)NCc2ccco2)cc1Br,-11%,-30%,5%,11%[38.3 µM],-5,14
COc1cc(/C=C2\C(=O)N(CCC#N)N=C2C)ccc1OCC(=O)Nc1ccccc1,nt,10µM*,-7%,-1%,nt,-26
COc1ccccc1-c1ccc(/C=C2/C=C(C)OC2=O)o1,nt,?,-13%,3%,nt,-113*
CC(=O)N[C@@H](CC(=O)O)C(=O)N[C@@H](CCC(=O)O)C(=O)O,12%,-5%,-1%,3%,5,nt
N=C1/C(=C\c2ccc(SCc3ccco3)o2)C(=O)N=C2SC=NN12,nt,25µM*,-29%,2%[38.3 µM],9,67
C=CCn1c(NC(=O)c2ccco2)c(S(=O)(=O)c2ccccc2)c2nc3ccccc3nc21,-13%,?,-6%,-30%[38.3 µM],-24,?
O=C(CSCC(=O)N1CCCCC1)Nc1nc(-c2ccc(Cl)s2)cs1,-6%,?,-10%,26%[38.3 µM],8,8
Cc1cc(=O)oc2cc(OC(C)C(=O)N3CCOCC3)ccc12 (configuration not stated),-1%,?,7%,17%[38.3 µM],0,?
CCC(=O)Nc1ccccc1C(=O)OC(c1ccccc1)c1ccccc1,nt,?,-2%,22%,nt,30
Cc1ccccc1NC(=O)Cn1nnc(-c2ccc(N3CCOCC3)cc2)n1,-26%,?,-6%,10µM*,3,9
CCOC(=O)c1ccc(NC(=O)c2ccccc2C)cc1,nt,-12%,-3%,-6%,nt,27
CCOC(=O)c1sc(N/N=C/c2ccccc2)nc1C,nt,14µM*,-3%,3%,nt,28
CCOc1ccc(C(=O)N2CCCC2)cc1OC,-1%,28µM*,3%,-11%,7,36
C/C(=N\NC(=O)CCc1ccc(S(=O)(=O)N2CCOCC2)cc1)c1ccccc1Cl,nt,nt,nt,17%,nt,nt
CCc1nc(CN2CCCC(C(=O)c3ccc4c5c(cccc35)CC4)C2)c(C)[nH]1 (configuration not stated),nt,nt,nt,7%,nt,nt
COc1ccccc1N1CCN(C(=O)c2sc3nc(-c4ccccc4)cn3c2C)CC1,16%,-5%,-1%,3%,2,-95*
C=CCOc1ccc(/C(O)=C2\C(=O)C(=O)N(CCCOC)C2c2ccncc2)cc1 (configuration not stated),-1%,-30%,-15%,?,-20,9
CCn1c(C(=O)N2CCc3ccccc3C2)cc2sccc21,?,3.2µM*,-1%,22%[38.3 µM],9,-22
CCOC(=O)/C(C#N)=C1\C=CN(C)C(C)=N1,nt,-16%,1%,-5%,0,-100*
O=S(=O)(Cc1ccccc1)c1cnc2ccccc2n1,-29%,25µM*,-2%,14%[38.3 µM],4,-29
SMILES,ALOX15B inhib,HPGD block,12-hLO inh,IMPase Li cell,IMPase inh,PNC assembly inh
C[C@@H](C(=O)O)c1cccc(C(=O)c2ccccc2)c1,-3%[25.6 µM],-7%,2%[25.6 µM],-1%,-3[20.6 µM],nt
O=C(/C=C/c1ccccc1)Nc1cccc(S(=O)(=O)Nc2ccccc2F)c1,nt,2µM*,1%,20%,nt,-7
CCOc1ccccc1NC(=O)c1c(NC(=O)c2cccc(C)c2)sc2c1CCCC2,nt,nt,nt,nt,6,nt
CCNc1ncc2ncc(=O)n(Cc3ccc(F)cc3)c2n1,-5%,nt,nt,9%,nt,nt
N#C/C(=C\c1ccc(-c2cccc(C(F)(F)F)c2)o1)C(=O)Nn1cnnc1,nt,1.4µM*,0%,2%,nt,-29
CCCCNC(=O)c1ccc2c(c1)ncn2C1CCCC1,7%,8.9µM*,12%,26%[38.3 µM],-5,1
CCN1C(=O)N[C@@H](c2cccs2)C(C(=O)OC)=C1C,nt,0%,1%[11.4 µM],-5%,nt,nt
Cc1ccc(Cl)c2c1N[C@@H](c1ccc(C(=O)O)cc1)[C@H]1CC=C[C@@H]21,nt,nt,nt,nt,-9,nt
O=C(CN1C(=O)S/C(=C/c2cc(Br)cs2)C1=O)N1CCOCC1,nt,-7%,1%,18%,4,48
O=C(/C=C/c1cccc([N+](=O)[O-])c1)Nn1c(-c2ccccc2F)nc2ccccc2c1=O,nt,-18%,-10%,10%,nt,-118*
Cc1nc(NC(=O)c2ccccc2)sc1-c1csc(NCc2ccccc2)n1,-23%,?,-20%,36%[38.3 µM],5,?
C=CCOC(=O)C1=C[C@H](C2CC2)[C@@H](CCCO)[C@H](OCC)O1,nt,nt,nt,0%,nt,nt
CCOC(=O)c1cnc(SC)nc1Oc1cccc(NC(=O)c2ccc(Cl)cc2)c1,16%,-6%,-3%,0%[38.3 µM],6,7
CCOC(=O)c1ccc(N2C(=O)C3C(C2=O)C(C(=O)c2ccc(Cl)cc2)N2CCCC32)cc1 (configuration not stated),-26%,2.2µM*,?,35%[38.3 µM],0,44
O=C(CN(C1CCCCC1)S(=O)(=O)c1ccc(Cl)cc1)NCc1ccncc1,2%,1%,-11%,-1%[38.3 µM],4,-100*
CCc1cc2c(SCC(=O)Nc3cc(C)on3)ncnc2s1,nt,nt,nt,3%,nt,nt
Cc1nn(Cc2ccccc2)c(C)c1/C=N/NC(=O)c1cccnc1,nt,32µM*,3%,-12%,nt,?
CCOc1ccc(-c2nn(-c3ccccc3)cc2/C=C2\SC(N)=NC2=O)cc1C,0%,16µM*,3%,-28%[38.3 µM],-21,-22
N#Cc1c(/N=C/c2ccc(Br)s2)sc2c1CCC2,nt,-11%,3%,1%,-1,-100*
Cc1cc(F)ccc1NCc1ccccc1-c1nnc(-c2ccccc2Cl)o1,nt,nt,nt,nt,1,nt
O=C(NNC(=O)c1cccnc1)NC12CC3CC(CC(C3)C1)C2,nt,-5%,-1%,3%,nt,-81*
